# Experimental data as given in the supplement of paper PMC7765376.
# Counter-ions that a name gives are not always drawn. Whole data set: some 1,500 compounds, median “Excess HSA synergy score (sum over dose matrix of excess over highest single agent)” near 43, cut for the lowest 2% near -900. The full list was thinned out, with the lowest values kept by preference.
# Tested on: PEO-1
# Test: Excess HSA synergy score (sum over dose matrix of excess over highest single agent) (score (summed % response)); higher = less synergy / more antagonism (negative = synergy)
# Conditions: 72 h, read-out: viability/apoptosis luminescence (CellTiter-Glo or Caspase3-Glo / not stated per table)
# [1] = matrix design: 6x6, 5-fold dilutions (primary screen)
# [2] = matrix design: 10x10, 9-step dilutions (confirmatory)
SMILES,Excess HSA synergy score [1],Excess HSA synergy score [2]
C/C=C(/C)C(=O)O[C@H]1C(C)=C2[C@H]([C@@H]1OC(=O)CCCCCCC)[C@@](C)(OC(C)=O)C[C@H](OC(=O)CCC)[C@@]1(O)[C@H]2OC(=O)[C@@]1(C)O [Thapsigargin] + CC[C@H](NC(=O)[C@H](C)NC)C(=O)N1C[C@@H](O)C[C@H]1Cc1c(-c2[nH]c3cc(F)ccc3c2C[C@@H]2C[C@H](O)CN2C(=O)[C@H](CC)NC(=O)[C@H](C)NC)[nH]c2cc(F)ccc12 [Birinapant],-265,-912
Cc1n[nH]c2ccc(-c3cncc(OC[C@@H](N)Cc4c[nH]c5ccccc45)c3)cc12 + CC[C@H](NC(=O)[C@H](C)NC)C(=O)N1C[C@@H](O)C[C@H]1Cc1c(-c2[nH]c3cc(F)ccc3c2C[C@@H]2C[C@H](O)CN2C(=O)[C@H](CC)NC(=O)[C@H](C)NC)[nH]c2cc(F)ccc12 [Birinapant],-218,–
CC1=C2C[C@H]3[C@@H](CC=C4C[C@@H](O)CC[C@@]43C)[C@@H]2CC[C@]12O[C@@H]1C[C@H](C)CN[C@H]1[C@H]2C [Cyclopamine] + CC[C@H](NC(=O)[C@H](C)NC)C(=O)N1C[C@@H](O)C[C@H]1Cc1c(-c2[nH]c3cc(F)ccc3c2C[C@@H]2C[C@H](O)CN2C(=O)[C@H](CC)NC(=O)[C@H](C)NC)[nH]c2cc(F)ccc12 [Birinapant],82.1,–
C[C@@]12OC(=O)[C@]1([C@@H](O)[C@@H]1C=CCCC1)NC(=O)[C@@H]2CCCl [Marizomib] + CC[C@H](NC(=O)[C@H](C)NC)C(=O)N1C[C@@H](O)C[C@H]1Cc1c(-c2[nH]c3cc(F)ccc3c2C[C@@H]2C[C@H](O)CN2C(=O)[C@H](CC)NC(=O)[C@H](C)NC)[nH]c2cc(F)ccc12 [Birinapant],-95.7,–
O=C(N[C@H]1CN2CCC1CC2)c1ccc(Cl)cc1 + CC[C@H](NC(=O)[C@H](C)NC)C(=O)N1C[C@@H](O)C[C@H]1Cc1c(-c2[nH]c3cc(F)ccc3c2C[C@@H]2C[C@H](O)CN2C(=O)[C@H](CC)NC(=O)[C@H](C)NC)[nH]c2cc(F)ccc12 [Birinapant],162,–
O=C(O)C(=O)CBr [3-Bromopyruvate] + CC[C@H](NC(=O)[C@H](C)NC)C(=O)N1C[C@@H](O)C[C@H]1Cc1c(-c2[nH]c3cc(F)ccc3c2C[C@@H]2C[C@H](O)CN2C(=O)[C@H](CC)NC(=O)[C@H](C)NC)[nH]c2cc(F)ccc12 [Birinapant],97.1,–
CC(C)c1cccc(C(C)C)c1O [Propofol] + CC[C@H](NC(=O)[C@H](C)NC)C(=O)N1C[C@@H](O)C[C@H]1Cc1c(-c2[nH]c3cc(F)ccc3c2C[C@@H]2C[C@H](O)CN2C(=O)[C@H](CC)NC(=O)[C@H](C)NC)[nH]c2cc(F)ccc12 [Birinapant],6.44,–
CC1C=CC=CCCC=CC=CC=CC=CC(OC2OC(C)C(O)C(N)C2O)CC2OC(O)(CC(O)C(O)CCC(O)CC(O)CC(O)CC(=O)OC(C)C(C)C1O)CC(O)C2C(=O)O (stereo not drawn) [Nystatin] + CC[C@H](NC(=O)[C@H](C)NC)C(=O)N1C[C@@H](O)C[C@H]1Cc1c(-c2[nH]c3cc(F)ccc3c2C[C@@H]2C[C@H](O)CN2C(=O)[C@H](CC)NC(=O)[C@H](C)NC)[nH]c2cc(F)ccc12 [Birinapant],90.8,–
CC[C@@H]1[C@@H](C)O[C@@](O)([C@@H](C)[C@H](O)[C@H](C)[C@H]2OC(=O)/C=C/C=C/[C@H](C)[C@@H]([C@@H](C)[C@@H](O)[C@H](C)[C@@]3(O)C[C@@H](O[C@H]4C[C@H](O)[C@H](O)[C@H](C)O4)[C@H](CC)[C@@H](C)O3)OC(=O)/C=C/C=C/[C@@H]2C)C[C@H]1O[C@H]1C[C@H](O)[C@H](O)[C@H](C)O1 [Azalomycin-B] + CC[C@H](NC(=O)[C@H](C)NC)C(=O)N1C[C@@H](O)C[C@H]1Cc1c(-c2[nH]c3cc(F)ccc3c2C[C@@H]2C[C@H](O)CN2C(=O)[C@H](CC)NC(=O)[C@H](C)NC)[nH]c2cc(F)ccc12 [Birinapant],-24.5,–
CO/C1=C\C(C)=C\[C@@H](C)[C@@H](O)[C@@H](C)C/C(C)=C/C=C/[C@H](OC)[C@@H]([C@@H](C)[C@@H](O)[C@H](C)[C@@]2(O)C[C@@H](O)[C@H](C)[C@@H](C(C)C)O2)OC1=O [Bafilomycin A1] + CC[C@H](NC(=O)[C@H](C)NC)C(=O)N1C[C@@H](O)C[C@H]1Cc1c(-c2[nH]c3cc(F)ccc3c2C[C@@H]2C[C@H](O)CN2C(=O)[C@H](CC)NC(=O)[C@H](C)NC)[nH]c2cc(F)ccc12 [Birinapant],–,-1470
CCOC(=O)Nc1ccc(NCc2ccc(F)cc2)cc1N [Retigabine] + CC[C@H](NC(=O)[C@H](C)NC)C(=O)N1C[C@@H](O)C[C@H]1Cc1c(-c2[nH]c3cc(F)ccc3c2C[C@@H]2C[C@H](O)CN2C(=O)[C@H](CC)NC(=O)[C@H](C)NC)[nH]c2cc(F)ccc12 [Birinapant],64.5,–
CC(C)[C@]12O[C@H]1[C@@H]1O[C@]13[C@]1(O[C@H]1C[C@H]1C4=C(CC[C@@]13C)C(=O)OC4)[C@@H]2O [Triptolide] + CC[C@H](NC(=O)[C@H](C)NC)C(=O)N1C[C@@H](O)C[C@H]1Cc1c(-c2[nH]c3cc(F)ccc3c2C[C@@H]2C[C@H](O)CN2C(=O)[C@H](CC)NC(=O)[C@H](C)NC)[nH]c2cc(F)ccc12 [Birinapant],-151,-1170
CC[C@@]1([C@@H]2O[C@@H]([C@H]3O[C@@](O)(CO)[C@H](C)C[C@@H]3C)C[C@@H]2C)CC[C@H]([C@]2(C)CC[C@]3(C[C@H](O)[C@@H](C)[C@@H]([C@@H](C)[C@@H](OC)[C@H](C)C(=O)O)O3)O2)O1 [Monensin sodium salt] + CC[C@H](NC(=O)[C@H](C)NC)C(=O)N1C[C@@H](O)C[C@H]1Cc1c(-c2[nH]c3cc(F)ccc3c2C[C@@H]2C[C@H](O)CN2C(=O)[C@H](CC)NC(=O)[C@H](C)NC)[nH]c2cc(F)ccc12 [Birinapant],-104,–
CO[C@H]1CC[C@@H](O[C@H]2C[C@H]([C@]3(C)CC[C@]4(C[C@H](O)[C@@H](C)[C@@H]([C@@H](C)/C=C(\C)C(=O)[C@H](C)C[C@H](C)C(=O)O)O4)O3)O[C@]3(O[C@@H]([C@H]4O[C@@](O)(CO)[C@H](C)C[C@@H]4C)C[C@@H]3C)[C@@H]2C)O[C@@H]1C [Nanchangmycin] + CC[C@H](NC(=O)[C@H](C)NC)C(=O)N1C[C@@H](O)C[C@H]1Cc1c(-c2[nH]c3cc(F)ccc3c2C[C@@H]2C[C@H](O)CN2C(=O)[C@H](CC)NC(=O)[C@H](C)NC)[nH]c2cc(F)ccc12 [Birinapant],-308,-1080
N=c1c2c(-c3ccccc3)c(-c3ccccc3)n(Cc3ccccc3)c2ncn1[C@H]1CC[C@H](O)CC1 + CC[C@H](NC(=O)[C@H](C)NC)C(=O)N1C[C@@H](O)C[C@H]1Cc1c(-c2[nH]c3cc(F)ccc3c2C[C@@H]2C[C@H](O)CN2C(=O)[C@H](CC)NC(=O)[C@H](C)NC)[nH]c2cc(F)ccc12 [Birinapant],-361,–
CCNC(=O)C[C@@H]1N=C(c2ccc(Cl)cc2)c2cc(OC)ccc2-n2c(C)nnc21 + CC[C@H](NC(=O)[C@H](C)NC)C(=O)N1C[C@@H](O)C[C@H]1Cc1c(-c2[nH]c3cc(F)ccc3c2C[C@@H]2C[C@H](O)CN2C(=O)[C@H](CC)NC(=O)[C@H](C)NC)[nH]c2cc(F)ccc12 [Birinapant],-120,–
CC(C)CC(N(C)C)C1(c2ccc(Cl)cc2)CCC1 (stereo not drawn) [Sibutramine hydrochloride] + CC[C@H](NC(=O)[C@H](C)NC)C(=O)N1C[C@@H](O)C[C@H]1Cc1c(-c2[nH]c3cc(F)ccc3c2C[C@@H]2C[C@H](O)CN2C(=O)[C@H](CC)NC(=O)[C@H](C)NC)[nH]c2cc(F)ccc12 [Birinapant],96.7,–
CC1(N2CCC(n3c([C@@H]4CCCNC4)nc4ccccc43)CC2)CCCCCCC1 + CC[C@H](NC(=O)[C@H](C)NC)C(=O)N1C[C@@H](O)C[C@H]1Cc1c(-c2[nH]c3cc(F)ccc3c2C[C@@H]2C[C@H](O)CN2C(=O)[C@H](CC)NC(=O)[C@H](C)NC)[nH]c2cc(F)ccc12 [Birinapant],152,–
CC(C)NC1CCn2c(=O)[nH]c3cccc(c32)C1O (stereo not drawn) [Zilpaterol] + CC[C@H](NC(=O)[C@H](C)NC)C(=O)N1C[C@@H](O)C[C@H]1Cc1c(-c2[nH]c3cc(F)ccc3c2C[C@@H]2C[C@H](O)CN2C(=O)[C@H](CC)NC(=O)[C@H](C)NC)[nH]c2cc(F)ccc12 [Birinapant],413,–
C[C@]12O[C@H](C[C@]1(O)CO)n1c3ccccc3c3c4c(c5c6ccccc6n2c5c31)CNC4=O [Lestaurtinib] + CC[C@H](NC(=O)[C@H](C)NC)C(=O)N1C[C@@H](O)C[C@H]1Cc1c(-c2[nH]c3cc(F)ccc3c2C[C@@H]2C[C@H](O)CN2C(=O)[C@H](CC)NC(=O)[C@H](C)NC)[nH]c2cc(F)ccc12 [Birinapant],-142,–
